These results are taken from PubChem BioAssay AID652180 (National Center for Advancing Translational Sciences (NCATS), 2013).

Results filed as inconclusive are left out. Activity calls are given as the source filed them. Calls follow the shape of the dose curve; as a rule, active = well fitted inhibition curve with a large enough effect; inconclusive = small, poorly fitted or top-dose-only effect; inactive = no such curve, though single readings can be large or run the other way.

The assay in a line: qHTS Assay for Lipid Storage Modulators: 3T3L1 Assay against Probe and Analogs. Conditions: 3T3-L1 lipid droplets, BODIPY imaging, oleic acid, 18-24 h; series mostly up to 46.1 µM; activity change, negative = decreased lipid storage: at the top concentration. An excerpt:
Storing lipids as a reservoir for energy or the anabolism of elementary metabolites is a common feature of probably all cells and is conserved from bacteria to humans. The universal cellular lipid storage organelle is the so-called lipid storage droplet (LD). Although ubiquitous, LDs share a simple structure composed of a hydrophobic core that harbors the storage lipids, which is shielded by a droplet-specific phospholipid monolayer to which proteins are attached. The current model of LD biogenesis involves an incorporation of the lipid core into the membrane leaflets of the endoplasmic reticulum (ER) followed by a subsequent budding-like maturation of a LD, which ultimately pinches off. Once released, LD volume can increase by localized lipogenesis or fusion of existing droplets. Storage lipids are re-mobilized enzymatically by lipase activity. Lipase regulation in the adipocyte is heavily studied and involves multiple components including catecholamine signaling, the LD-associated proteins Perilipin and comparative gene identification-58 (CGI-58) and at least two lipases named hormone sensitive lipase (HSL) and adipocyte triglyceride lipase (ATGL). LD regulation outside of the adipocyte is poorly understood and only few components are known. However, there is an urgent need to learn more about ectopic fat depots as mislocalized storage of lipids, for example in the liver or muscle, is an eminent health problem associated with insulin resistance or the metabolic syndrome. We developed a laser-scanning cytometer assay to enable 1,536-well screening and combined the results of the small molecules screen with an RNAi database based on lipid storage. In this assay we tested analogs of the probe against a mammalian cell line (3T3L1), to see if these small molecules could disrupt lipid storage. NIH Molecular Libraries Probe Production Centers Network [MLPCN] NIH Chemical Genomics Center [NCGC] MLPCN Grant: MH085686 Assay Submitter (PI): Mathias Beller, Max-Planck-Institut fur Biophysikalische Chemie
3T3L1 cells were obtained from ATCC (CL-173). 4 uL of cells at 1.25 X 105 cell/mL were dispensed into 1536 well Poly-D-Lysine coated black with clear bottom imaging plates (Corning, #7356) to obtain 500 cells/well, and cultured at 37 °C, 95% humidity, and 5% CO2 overnight. The culture medium used was OPTI-MEM containing 5% fetal bovine serum (FBS). Triacsin C (Sigma-Aldrich T-4540), an inhibitor of long-chain fatty acyl CoA synthetase that blocks synthesis of triglycerides, was used as a positive control for lipid under-storage. A total of 23 nL of compounds dissolved in DMSO at different concentrations were transferred to the assay plates using a Kalypsys 1536-pin tool, the final DMSO concentration was 0.46%. One microliter of oleic acid at 400 uM (Calbiochem, #4954) was added to induce lipid droplet formation in the cells, and the plates were lidded. After 18-24 hours of incubation at 37 °C, 95% humidity, and 5% CO2, cells were fixed (8 % paraformaldehyde in PBS, 30 min, room temperature), washed three times with PBS, then stained for lipid droplet and nucleus using 4uL of PBS solution containing BODIPY lipid dye 493/503 (1:2000 dilution, Life Technologies, #3922) and Hoechst 33342 (1:1000, Life Technologies, #H3570) with Washer dispenser EL406(Biotek). Images were acquired using InCell 2000 (GE). Number of cells, number of lipids and sizes of lipids were analysis using GE Investigator software.
Regarding `COc1cc(C)c(Sc2cnc(NC(=O)c3ccc(CNC(C)C(C)(C)C)cc3)s2)cc1C(=O)N1CCN(C(C)=O)CC1` (stereo not given), the Potency was 3320 nM (active).

`O=C(Nc1cccc2c1cnn2-c1ccc(F)cc1)c1ccccn1`: the “activity change, negative = decreased lipid storage” value is 11.2% (inactive).

Take `CCOc1ccc(CCNC(C)=O)cc1OCC`: the “activity change, negative = decreased lipid storage” value is -8.63% (inactive).

Regarding `Cc1cccc(-c2ccc3ncnc(NCc4cccc(F)c4)c3c2)c1`, the “activity change, negative = decreased lipid storage” value is 36.3% (inactive).

As for `O=C(NCCc1ccc2c(c1)OCO2)c1cc2sccc2n1Cc1ccccc1`, the “activity change, negative = decreased lipid storage” value was -41.2% (inactive).

Turning to `O=C(NC1CCCc2c1cnn2-c1ccc(F)cc1F)C1CCCCN1` (stereo not given), the “activity change, negative = decreased lipid storage” value is -11.6% (inactive).

Turning to `Cc1cc2c(cc1C1(c3ccc(C(=O)O)cc3)CC1)C(C)(C)CCC2(C)C`, the “activity change, negative = decreased lipid storage” value was 111% (inactive).

Regarding `CCOc1ccc(CCNC(=O)c2cnon2)cc1OCC`, the “activity change, negative = decreased lipid storage” value is -17.2% (inactive).

With `Cc1cn(-c2cc(NC(=O)c3ccc(C)c(Nc4nccc(-c5cccnc5)n4)c3)cc(C(F)(F)F)c2)cn1`, the “activity change, negative = decreased lipid storage” value is -41.8% (inactive).

On to `O=C(Cc1ccccc1)NC1CCCc2c1cnn2-c1ccc(F)cc1F` (stereo not given), for which the “activity change, negative = decreased lipid storage” value was -11.1% (inactive).

For the compound `O=C(NC1CCCc2c1cnn2-c1ccc(F)cc1F)c1ccccc1` (stereo not given), the Potency entry is “inactive”.

Turning to `O=C(NC1CCCc2c1cnn2-c1ccc(F)cc1F)c1ccc(C2(C(F)(F)F)N=N2)cc1` (stereo not given), the “activity change, negative = decreased lipid storage” value was 78.7% (inactive).

Take `C[C@@H](NCCCc1cccc(C(F)(F)F)c1)c1cccc2ccccc12`: the “activity change, negative = decreased lipid storage” value is -104% (inactive).

Take `CCn1c(C(=O)NCCc2ccc(OC)c(OC)c2)cc2sccc21`: the “activity change, negative = decreased lipid storage” value is -29.2% (inactive).

Regarding `CCOC(=O)C1CCN(C(=O)C(C)(C)NC(=O)Nc2cccc(C(=O)OC)c2)CC1`, the “activity change, negative = decreased lipid storage” value is -25.1% (inactive).

With `O=C(NCCc1ccc2c(c1)OCO2)c1cc2sccc2[nH]1`, the “activity change, negative = decreased lipid storage” value was 37.4% [at 38.8 µM] (inactive).

`O=C(NC1CCCc2c1cnn2-c1ccc(F)cc1F)C1CCCCC1` (stereo not given): the “activity change, negative = decreased lipid storage” value was 103% (inactive).

Turning to `O=C(NC1CCCc2c1cnn2-c1ccc(F)cc1F)c1cnccn1` (stereo not given), the “activity change, negative = decreased lipid storage” value was 81.4% (inactive).

On to `O=C(NC1CCCc2c1cnn2-c1ccc(F)cc1F)c1ccc(C(=O)c2ccccc2)cc1` (stereo not given), for which the “activity change, negative = decreased lipid storage” value is 36.4% (inactive).

For the compound `CC(C)(C)OC(=O)NCCOCCOCCOCCn1ncc2c1CCCC2NC(=O)c1ccccn1` (stereo not given), the “activity change, negative = decreased lipid storage” value is -33.2% (inactive).

Turning to `Cc1ccc(NC(=O)c2ccc(CN3CCN(C)CC3)cc2)cc1Nc1nc(-c2cccnc2)cs1`, the “activity change, negative = decreased lipid storage” value was 55.2% (inactive).

As for `CCOc1ccc(CCNC(=O)c2cc3sccc3n2Cc2ccccn2)cc1OCC`, the Potency is 23.5 nM (active).

Consider `CCOC(=O)C1CCN(C(=O)C(C)(C)NC(=O)Nc2ccc(N)cc2)CC1`, for which the “activity change, negative = decreased lipid storage” value is 17.4% (inactive).

As for `CC(C)(C)OC(=O)NCCOCCOCCOc1ccc(-n2ncc3c2CCCC3NC(=O)c2ccccn2)cc1` (stereo not given), the “activity change, negative = decreased lipid storage” value was 44.9% (inactive).

As to `CN(C)CC(=O)NC1CCCc2c1cnn2-c1ccc(F)cc1F` (stereo not given), the “activity change, negative = decreased lipid storage” value is -13.8% (inactive).

For the compound `CCOc1ccc(CCNC(=O)C2=C(C)OCCO2)cc1OCC`, the “activity change, negative = decreased lipid storage” value is -14% (inactive).

Consider `O=C(Nc1cccc2nn(-c3ccc(F)cc3)cc12)c1ccccn1`, for which the “activity change, negative = decreased lipid storage” value is 55.5% (inactive).

`CCOc1ccc(CCNC(=O)c2ccc(N3N=C(C)CC3=O)cc2)cc1OCC`: the “activity change, negative = decreased lipid storage” value was -22.6% (inactive).

Turning to `O=C(NC1CCCc2c1cnn2-c1ccc(O)cc1)c1ccccn1` (stereo not given), the “activity change, negative = decreased lipid storage” value was -19.4% (inactive).

As for `O=C(NC1CCCc2c1cnn2-c1ccc(F)cc1F)c1ccncc1` (stereo not given), the “activity change, negative = decreased lipid storage” value was 63.1% (inactive).

For `CCOC(=O)C1CCN(C(=O)C(C)(C)NC(=O)Nc2ccc(OC)c(Cl)c2)CC1`, the “activity change, negative = decreased lipid storage” value is -43.9% (inactive).

Consider `CCOc1ccc(CCNC(=O)c2ccccn2)cc1OCC`, for which the “activity change, negative = decreased lipid storage” value was -36% (inactive).

As for `CCOC(=O)C1CCN(C(=O)C2(NC(=O)Nc3ccccc3Cl)CC2)CC1`, the “activity change, negative = decreased lipid storage” value is -13.9% (inactive).

For the compound `O=C(NC1CCCc2c1cnn2-c1ccc(F)cc1F)c1cccc(=O)[nH]1` (stereo not given), the “activity change, negative = decreased lipid storage” value is 27.2% (inactive).

In the case of `O=C(NC1CCCc2c1cnn2-c1ccc(F)cc1F)c1ccsc1` (stereo not given), the “activity change, negative = decreased lipid storage” value was 55.2% (inactive).

With `O=C(NC1CCCc2c1cnn2-c1ccc(F)cc1F)c1cnon1` (stereo not given), the “activity change, negative = decreased lipid storage” value was -9.25% (inactive).

On to `Cc1cc(SCc2sc(-c3ccc(C(F)(F)F)cc3)nc2C)ccc1OCC(=O)O`, for which the “activity change, negative = decreased lipid storage” value was 28% (inactive).

For the compound `CCOc1cc(F)c(CCNC(=O)c2cc3sccc3n2Cc2ccccc2)cc1OCC`, the Potency is 14.8 nM (active).

`CCOc1ccc(CCNC(=O)c2ccc3[nH]ccc3c2)cc1OCC`: the “activity change, negative = decreased lipid storage” value is 8.17% [at 38.8 µM] (inactive).

On to `O=C(O)CCc1ccc(NCc2cccc(Oc3ccccc3)c2)cc1`, for which the “activity change, negative = decreased lipid storage” value is -49.7% (inactive).
